The campaign covered roughly 390,000 compounds. About 2,200 (0.56%) were called active. A call without a number means that no potency is given here. About 3% were inconclusive and are not listed. Calls follow the shape of the dose curve; as a rule, active = well fitted inhibition curve with a large enough effect; inconclusive = small, poorly fitted or top-dose-only effect; inactive = no such curve, though single readings can be large or run the other way. The sample as a whole holds a higher share of actives than the screen did.
Potency is read from the fitted curve at half-maximal effect.

The target of this test is Chromobox protein homolog 1 (Homo sapiens) (UniProt P83916). Kind of test: HTS for Inhibitors of HP1-beta Chromodomain Interactions with Methylated Histone Tails. Also: nearly all actives have a fitted effect of over 70% in size. As to conditions: AlphaScreen HP1-beta / biotin-H3K9me3 peptide binding; series mostly up to 114 µM. In short, it runs like this: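 AlphaScreen: HP1-beta (50 nM) preformed 30 min with biotin-H3(1-18)K9me3 peptide (50 nM) in PBS pH 7.4, 0.01% Tween-20. Compound added for 30 min at RT, then streptavidin donor/nickel chelate acceptor beads (10 ug/mL) for 30 min.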
Sequence of Chromobox protein homolog 1 (Homo sapiens) (P83916 whole entry, looked up): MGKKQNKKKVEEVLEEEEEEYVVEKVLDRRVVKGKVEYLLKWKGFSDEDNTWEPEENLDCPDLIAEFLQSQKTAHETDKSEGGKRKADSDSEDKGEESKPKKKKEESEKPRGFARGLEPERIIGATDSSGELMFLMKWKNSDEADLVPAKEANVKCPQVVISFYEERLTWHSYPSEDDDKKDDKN
(Bead proximity is the source of the signal in Alpha formats.)
As to `COCCCn1c(SCC(=O)Nc2ccccc2)nnc1-c1ccncc1`, the Potency entry was “inactive”. In the case of `CCOC(=O)c1ccc(NC(=O)c2c(NCc3cccs3)sc3c2CCCC3)cc1` it was “inactive”; in that of `CCOC(=O)c1ccc(NC(=O)Cn2cc(S(=O)(=O)Cc3ccccc3F)c3ccccc32)cc1`, “inactive”; in that of `COc1ccc(N2CCC(CNC(=S)Nc3c(C)cccc3C)C2)cc1` (centres undefined), 20 µM (active). The result for `Cc1ccc(-c2nnc3ccc(SCC(N)=O)nn23)cc1` reads “inactive”.

Turning to `CCOc1ccc(NC(=S)NC(=O)/C=C/c2ccc(OC)cc2)c([N+](=O)[O-])c1`, the Potency entry was “inactive”.

Turning to `CCOc1ccc(NC(=O)c2ncoc2-c2ccco2)cc1`, the Potency entry is “inactive”. For `Cc1ccc(C(=O)Nc2nc(-c3ccccc3)ns2)cc1`, the Potency entry was “inactive”. The result for `CC(C)Cn1c(=O)c2ccccc2n2c(CCC(=O)N3CCN(c4cccc(Cl)c4)CC3)nnc12` reads “inactive”; that for `COc1ccc(C2Nc3ccc(NC(=O)COC(C)=O)cc3C(=O)N2Cc2ccccc2)cc1COc1ccc(NC(C)=O)cc1` (centres undefined), “inactive”; that for `COc1ccc(OC)c(-n2nnc(-c3nc(-c4cc(OC)c(OC)c(OC)c4)no3)c2C)c1`, “inactive”. On to `CCN1C(=O)c2ccccc2Sc2ccc(NC(=O)Cc3ccc(OC)cc3)cc21`, for which the Potency entry is “inactive”. As to `CCOc1ccc(S(=O)(=O)N2CCN(C(=S)NCC3CCCO3)CC2)cc1` (centres undefined), the Potency result is “inactive”. The result for `Cn1nnc(NC(=S)NC(=O)c2ccccc2)n1` reads 70.8 µM (active); that for `COc1ccc(Cn2c(=O)[nH]c3cc(C(=O)N4CCN(C(=O)c5ccco5)CC4)ccc3c2=O)cc1`, “inactive”; that for `O=C(NCCCO)c1nn(-c2ccc(Cl)cc2)nc1CO`, “inactive”. On to `C=CCCN(C(Cc1ccccc1)C(=O)OC)S(=O)(=O)c1cc(Br)ccc1Br` (centres undefined), for which the Potency result is “inactive”.

`COC(=O)c1ccccc1NC(=O)Cn1c(=O)n(-c2cccc(C(F)(F)F)c2)c(=O)c2c(C)c(C)sc21`: the Potency entry was “inactive”. The result for `Cc1ccc(C(=O)CC2(O)C(=O)N(CCc3ccccc3)c3ccc(Br)cc32)cc1` (centres undefined) reads “inactive”; that for `Nc1ccccc1SC(C[N+](=O)[O-])c1ccccc1` (centres undefined), 15.8 µM (active).

For the compound `COc1ccc(CN2CCC(=O)c3ccccc3S2(=O)=O)cc1`, the Potency result was “inactive”. The result for `Cc1csc2nc(COC(=O)c3ccccc3NC(=O)c3ccccc3Cl)cc(=O)n12` reads “inactive”.

Regarding `COc1ccc(CCC(=O)NCCc2csc(-c3ccc(Cl)cc3)n2)cc1`, the Potency entry was “inactive”. In the case of `COc1ccc(C(=O)COC(=O)CCCC(=O)Nc2cc(C(F)(F)F)ccc2Cl)cc1` it was “inactive”; in that of `Cc1cc(F)ccc1NC(=S)NCCc1ccccc1`, “inactive”; in that of `CCc1nnc(SCC(=O)Nc2cc(OC)ccc2OC)nc1CC`, “inactive”. In the case of `COc1ccc(N2CCN(C(CNS(=O)(=O)c3ccc(C)cc3)c3ccccc3)CC2)cc1` (centres undefined) it was 31.6 µM (active); in that of `Oc1ccc(N2CCN(C(=S)NCc3ccccc3)CC2)cc1`, “inactive”. The result for `Cc1cc([N+](=O)[O-])c(N2CCC[C@@H]2C(=O)O)c([N+](=O)[O-])c1` reads “inactive”. Consider `COC(=O)c1ccc(OC)c(Cn2c(=O)n(Cc3ccccc3)c(=O)c3c2c2cc(OC)ccc2n3C)c1`, for which the Potency entry was “inactive”. As to `COc1cccc(NCCC(=O)c2cccc([N+](=O)[O-])c2)c1`, the Potency was 79.4 µM (active). The result for `CCOc1ccc(NC(=O)CCc2c(C)nn(-c3ccc(N4CCCC4)nn3)c2C)cc1` reads “inactive”; that for `Cc1cc(C)c(/C=C/c2onc(C)c2S(=O)(=O)N2CCC(C(=O)Nc3ccc(Cl)cc3C)CC2)c(C)c1`, “inactive”.

On to `CCOc1ccc(CNC(=O)CCc2c(C)nn(-c3ccc(N4CCCCC4)nn3)c2C)cc1`, for which the Potency entry was “inactive”. In the case of `COCCCn1c(Cc2csc(Nc3cccc(Cl)c3)n2)nnc1SCC(=O)OC1CCCCC1` it was 50.1 µM (active); in that of `CCOc1ccccc1NC(=O)CSc1ncc(S(=O)(=O)c2ccc(C(C)(C)C)cc2)c(=O)[nH]1`, “inactive”; in that of `CC/C=C/C(=O)N1CC2(CC(c3cccc(NC(=O)CC)c3)=NO2)C[C@H]1C(N)=O` (some centres undefined), “inactive”. `COc1ccc(/C=N/n2c(C)cc(C)cc2=O)cc1`: the Potency entry is “inactive”. The result for `CC(=O)Oc1ccc(OC(C)=O)c2c1C1C=CC2CC1` reads 89.1 µM (active); that for `COC(=O)c1cc(NC(=O)c2cnc(SC)nc2-c2ccccc2)cc(C(=O)OC)c1`, “inactive”; that for `O=C(c1cccs1)c1cn(CCOc2ccc(Cl)cc2)c2ccccc12`, “inactive”. In the case of `Cc1sc(NC(=O)C2C3CCC(O3)C2C(=O)O)c(C(=O)OC(C)C)c1-c1ccc(Cl)cc1` (centres undefined) it was 4.47 µM (active); in that of `Cc1ccc(-c2nc(S(=O)(=O)c3ccc(C)cc3)c(N3CCCCCC3)o2)cc1`, “inactive”. As to `CCN(C(=O)Cn1cnc2sc(C)c(S(=O)(=O)N3CCN(c4ncccn4)CC3)c2c1=O)c1ccccc1F`, the Potency entry was “inactive”. In the case of `Cc1ccc(C(=O)O)cc1-c1ccc(/C=C2\SC(=O)N(CC(=O)Nc3ccc4c(c3)OCO4)C2=O)o1` it was 79.4 µM (active); in that of `CCC(Sc1nnc(-c2ccc(OC)cc2)c(-c2ccc(OC)cc2)n1)C(=O)NC1CCCCC1` (centres undefined), “inactive”; in that of `COc1ccc(C2=NC3(CCCCC3)N(CC(=O)Nc3ccc(C(C)C)cc3)C2=O)cc1`, “inactive”. In the case of `Cc1ccc(Cl)cc1N(C)C(=O)Cn1nc(Cc2cccnc2)c2ccccc2c1=O` it was “inactive”; in that of `COc1cc(/C=C/C(=O)OCC(=O)Nc2cccc(Oc3ccccc3)c2)ccc1O`, “inactive”; in that of `CN(C)c1ccc(/C=C/C(=O)c2ccc(C(C)(C)C)cc2)cc1[N+](=O)[O-]`, 31.6 µM (active). As for `COc1ccc(Cl)cc1NC(=O)CCC(=O)c1ccc(C)cc1`, the Potency entry is “inactive”. In the case of `CCN(CC)c1cc(NC2CCCCC2)c2c3c(onc13)-c1ccccc1C2=O` it was 7.94 µM (active); in that of `CN(C)C(=O)CSc1n[nH]c(-c2ccco2)n1`, “inactive”; in that of `Cc1ccc(NC(=O)Cn2cnc3nc4c(cc3c2=O)CCCC4)cc1Cl`, “inactive”.

In the case of `COc1ccc(Cl)cc1NC(=O)CCS(=O)(=O)c1ccc(Br)cc1`, the Potency is 12.6 µM (active). In the case of `Cc1ccc(CCNC(=O)c2nnc(Cc3cccc(F)c3)o2)cc1` it was “inactive”. Consider `O=C(Cn1ncn2nc(-c3cccs3)cc2c1=O)NCc1cccc(Br)c1`, for which the Potency entry was “inactive”.

For the compound `COc1cccc(C(=O)CC(=O)C(=O)Nc2ccc([N+](=O)[O-])cc2C)c1`, the Potency entry is “inactive”. Consider `O=C(CNS(=O)(=O)c1cccs1)N1CCN(c2ccccc2Cl)CC1`, for which the Potency entry was “inactive”. In the case of `O=C1C(Cl)=C(Oc2ccccc2)C(=O)c2ccccc21` it was 2 µM (active); in that of `Cc1ccc(NC(=O)C2CCN(S(=O)(=O)c3cc(-c4noc(C)n4)ccc3C)CC2)c(C)c1`, “inactive”; in that of `COc1ccc(CNC(=O)C2CCC(CNc3c(N4CCOCC4)c(=O)c3=O)CC2)cc1` (centres undefined), “inactive”.

Turning to `Cn1nnc2c(N3CCN(c4ccccc4)CC3)ncnc21`, the Potency entry is “inactive”. On to `COc1cc(/C=N\Nc2nc(-c3cccs3)c(NC(C)=O)s2)ccc1O`, for which the Potency was 22.4 µM (active). Turning to `COc1ccc(-c2cccc(NS(=O)(=O)c3cc(C)c(OC)c(C)c3C)c2)nn1`, the Potency result is “inactive”. `CCCNC(=O)C1CCN(c2nc3ccc(C)cc3[nH]2)CC1`: the Potency result was “inactive”.

As for `COc1cc(NC(=O)c2cc3ccc4cccnc4c3[nH]2)cc(OC)c1OC`, the Potency result is “inactive”. Consider `CC(=O)c1ccc(N2CCN(CC(=O)Nc3ccccc3N3CCOCC3)CC2)cc1`, for which the Potency entry was “inactive”. On to `CCOC(=O)c1c(C)n(S(=O)(=O)c2ccc(C)cc2C)c2ccc(NS(=O)(=O)c3ccc(C)cc3C)cc12`, for which the Potency entry is “inactive”.
